According to PubChem BioAssay (NCATS):
Inconclusive results are not listed. Activity calls are given as the source filed them. Unless noted, calls come from the whole dose curve; as a rule, active = well fitted curve in the direction sought with a large enough effect; inconclusive = small, poorly fitted or top-dose-only effect, or another doubt; inactive = no such curve, though single readings can be large; an effect the other way counts as inactive or inconclusive.

Columns and labels:
[1] = qHTS Assay for Identification of Small Molecule Agonists for Thrombopoietin (TPO) Signaling Pathway (AID 917)
How it was run: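 Stimulation at the TPO EC50 (26 pM final) was used to detect activators. Ba/F3 mouse cells bearing human TPO receptor and a luciferase reporter under the Glycoprotein IIb promoter were exposed to compounds for 24 hrs at 37 C.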

[2] = target: Pyruvate kinase (Leishmania mexicana) (UniProt Q27686); test: qHTS Validation Assay for Inhibitors of Leishmania Mexicana Pyruvate Kinase (AID 945)
Chain of Pyruvate kinase (Leishmania mexicana) (Q27686 2-499 E452W): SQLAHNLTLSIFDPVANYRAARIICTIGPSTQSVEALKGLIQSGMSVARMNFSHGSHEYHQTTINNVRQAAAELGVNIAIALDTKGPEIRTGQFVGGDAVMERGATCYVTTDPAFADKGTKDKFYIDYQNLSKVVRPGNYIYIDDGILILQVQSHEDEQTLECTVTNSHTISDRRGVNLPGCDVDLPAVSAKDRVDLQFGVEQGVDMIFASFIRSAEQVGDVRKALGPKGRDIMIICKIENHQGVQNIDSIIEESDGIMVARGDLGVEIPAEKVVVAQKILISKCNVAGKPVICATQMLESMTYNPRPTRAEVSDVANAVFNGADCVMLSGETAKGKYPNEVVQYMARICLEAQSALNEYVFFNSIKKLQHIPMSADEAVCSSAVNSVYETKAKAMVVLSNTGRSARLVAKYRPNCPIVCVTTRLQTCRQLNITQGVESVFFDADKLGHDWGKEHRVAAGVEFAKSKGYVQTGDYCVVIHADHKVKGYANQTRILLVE
How it was run: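 Eight-point qHTS titrations in triplicate, data normalized to DMSO neutral control. Reaction: 0.2 nM LmPYK E451W mutant, 0.5 mM PEP, 0.1 mM ADP, 7 mM MgCl2, pH 7.2, one hour at room temperature; luminescent ATP detection.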

[3] = target: Pyruvate kinase PKM (Homo sapiens) (UniProt P14618); test: qHTS Assay for Activators of Human Muscle Pyruvate Kinase (AID 954; active = well fitted curve in the direction sought with a large enough effect, not every such curve was filed as active)
Chain of Pyruvate kinase PKM (Homo sapiens) (P14618 whole entry, looked up): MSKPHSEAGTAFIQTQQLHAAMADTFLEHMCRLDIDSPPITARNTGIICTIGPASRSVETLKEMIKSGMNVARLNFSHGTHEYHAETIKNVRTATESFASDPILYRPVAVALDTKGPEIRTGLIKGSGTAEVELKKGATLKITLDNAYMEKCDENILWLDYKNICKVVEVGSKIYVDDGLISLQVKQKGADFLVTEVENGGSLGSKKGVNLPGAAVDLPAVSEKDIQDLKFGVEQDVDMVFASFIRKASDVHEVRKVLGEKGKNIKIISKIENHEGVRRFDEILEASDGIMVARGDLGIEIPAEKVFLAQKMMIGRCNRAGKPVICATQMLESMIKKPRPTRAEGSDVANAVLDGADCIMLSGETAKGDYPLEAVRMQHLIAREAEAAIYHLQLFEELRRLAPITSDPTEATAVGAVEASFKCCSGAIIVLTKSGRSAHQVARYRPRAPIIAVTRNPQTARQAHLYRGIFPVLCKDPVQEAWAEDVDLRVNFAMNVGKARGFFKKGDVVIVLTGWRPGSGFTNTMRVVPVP
How it was run: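 Screening used highly purified human pyruvate kinase M2 under submaximal activity, with PEP at its Km and ADP below Km. After an hour at room temperature, ATP was read by luciferase luminescence.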

[4] = target: Alpha-galactosidase A (Homo sapiens) (UniProt P06280); test: Counterscreen for Glucocerebrosidase Inhibitors: qHTS Assay for Human alpha-Galactosidase at pH 4.5 (AID 992)
Chain of Alpha-galactosidase A (Homo sapiens) (P06280 whole entry, looked up): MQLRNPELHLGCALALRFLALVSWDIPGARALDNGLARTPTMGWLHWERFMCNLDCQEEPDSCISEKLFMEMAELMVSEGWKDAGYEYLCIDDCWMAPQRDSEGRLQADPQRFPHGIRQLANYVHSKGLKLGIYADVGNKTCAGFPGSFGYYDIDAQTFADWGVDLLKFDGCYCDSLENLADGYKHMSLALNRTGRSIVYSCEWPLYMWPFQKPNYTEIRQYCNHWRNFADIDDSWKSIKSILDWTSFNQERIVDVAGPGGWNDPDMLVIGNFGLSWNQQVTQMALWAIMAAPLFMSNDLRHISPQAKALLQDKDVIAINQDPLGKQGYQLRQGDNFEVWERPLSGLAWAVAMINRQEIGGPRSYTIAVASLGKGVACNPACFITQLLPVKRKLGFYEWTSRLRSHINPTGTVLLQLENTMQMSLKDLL
How it was run: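 Each compound is preincubated briefly with 2 nM enzyme before substrate addition (80 uM); plates then sit 20 min at ambient temperature, are quenched with 1M NaOH/1M glycine, and read fluorometrically.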

Measured: Potency

CN(CCOc1ccc(C[C@H](Nc2ccccc2C(=O)c2ccccc2)C(=O)O)cc1)c1ccccn1
inactive: all assays above
